Data published in PubChem BioAssay.
Active and inactive are the calls of the source.

Tests used:
[1] = molecular target: Albumin (Bos taurus) (UniProt P02769); experiment: compounds binding labelled BSA control protein – biochemical, small-molecule microarray, Alexa647 label, 635/667 nm fluorescence, artefact control for SMM control protein annotation, profiling panel (AID 1118); settings: BSA-A647 binding, fluorescence 635 nm, higher = more signal;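 further: score merges 667 nm emission intensity and signal-to-noise per printed compound spot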
[2] = probe aXIP binding to arrayed compounds – biochemical, NeuroSMM set, 635/667 nm fluorescence, primary screen (AID 1119); settings: small-molecule microarray, higher = more signal, called active from +8 up or from −8 down;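 further: probe is the protein aXip251-270 applied at 1 µg/mL to compound-printed slides; binding of probe to printed compounds measured as 667 nm fluorescence plus signal to noise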
[3] = probe aNOTCH3 binding on compound microarray – biochemical, small-molecule microarray, 635/667 nm fluorescence, primary screen (AID 1120); settings: higher = more signal;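 further: probe is a biotin-tagged antibody raised against NOTCH3 rather than NOTCH3 protein; score merges spot fluorescence near 667 nm with spot signal to noise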
[4] = probe aNOTCH2 binding on compound microarray – biochemical, small-molecule microarray, 635/667 nm fluorescence, primary screen (AID 1121); settings: higher = more signal;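 further: score merges feature fluorescence read at 667 nm with its signal to noise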
[5] = molecular target: Carbonic anhydrase 2 (Homo sapiens) (UniProt P00918); experiment: compounds binding carbonic anhydrase 2 – biochemical, small-molecule microarray, Alexa647-labelled CAII, profiling panel (AID 1122); settings: CAII-A647 binding fluorescence, higher = more signal
[6] = COS7 lysate on small-molecule microarray, probe aHis, 635 nm (AID 1123); settings: COS7 cell lysate, fluorescence, higher = more signal;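 further: z-score combines 667nm fluorescence intensity with signal-to-noise per printed compound spot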
[7] = probe aLAP1 signal on lysate-treated microarray – cell lysate, small-molecule microarray, COS7 lysate, primary screen (AID 1124); settings: probe aLAP1, fluorescence, higher = more signal;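 further: lysate comes from COS7 cells expressing LAP1 and is applied at 0.3 µg/mL; score merges spot fluorescence near 667 nm with signal-to-noise over triplicate slides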
[8] = test system: Sam68 (KHDRBS1); experiment: compounds binding KHDRBS1 protein – biochemical, small-molecule microarray, 635 nm fluorescence, primary screen (AID 1125); settings: higher = more signal;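 further: score merges 667 nm channel intensity with signal to noise over triplicate slides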
[9] = test system: Chordin-like protein 2 (CHRDL2); experiment: compounds binding chordin-like 2 – biochemical, small-molecule microarray, 635 nm fluorescence, primary screen (AID 1126); settings: fluorescence 635 nm, higher = more signal;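 further: printed compound slides probed with Chrdl2 protein at 4 µg/mL for 1 h at 4 C; score merges 667 nm emission intensity with signal to noise over three replicate slides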
[10] = molecular target: Concanavalin-A (Canavalia ensiformis) (UniProt P02866); experiment: compounds binding concanavalin A lectin – biochemical, small-molecule microarray, Alexa647 label, 635 nm, artefact control for SMM control protein annotation, primary screen (AID 1127); settings: ConA-A647 binding fluorescence, higher = more signal;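 further: z combines 667 nm emission intensity with signal-to-noise across three replicate slides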
[11] = compounds binding Alexa647 anti-His antibody – biochemical, small-molecule microarray, 635 nm fluorescence, artefact control for SMM control protein annotation, primary screen (AID 1128); settings: higher = more signal;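 further: score merges feature fluorescence with signal-to-noise for each printed compound spot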
[12] = test system: Human papillomavirus type 1a E7 protein (residues 1-88); experiment: HPV1a E7 small-molecule binders, primary screen, biochemical, small-molecule microarray, residues 1-88, 635 nm (AID 1129); settings: small-molecule microarray binding, fluorescence 635 nm; higher = more signal
[13] = molecular target: Focal adhesion kinase 1 (Homo sapiens) (UniProt Q05397); experiment: PTK2 protein binding on printed compound slides – biochemical, small-molecule microarray, 635/667 nm fluorescence, BSA, DTT, primary screen (AID 1130); settings: 635 nm fluorescence, higher = more signal;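 further: composite of spot emission at 667 nm and signal to noise over triplicate slides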
[14] = test system: Fibrinogen (Alexa647-labelled); experiment: Alexa647-fibrinogen binding to printed small molecules – biochemical, small-molecule microarray, 635/667 nm fluorescence, artefact control for SMM control-protein annotation, profiling panel (AID 1131); settings: fibrinogen-A647 binding fluorescence, higher = more signal;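 further: z-score merges 667 nm fluorescence with per-spot signal-to-noise over triplicate slides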
[15] = molecular target: Follistatin (Homo sapiens) (UniProt P19883); experiment: FST protein binding to printed compounds – biochemical, small-molecule microarray, 635/667 nm fluorescence, primary screen (AID 1132); settings: 635 nm fluorescence, higher = more signal
[16] = molecular target: Fibroblast growth factor 2 (Homo sapiens) (UniProt P09038); experiment: basic fibroblast growth factor binding to printed compounds – biochemical, small-molecule microarray, 635/667 nm fluorescence, primary screen (AID 1133); settings: FGF2, fluorescence 635/667, higher = more signal
[17] = JC-1 mitochondrial potential readout, lung cancer cells – cell-based, A549, JC-1 fluorescence, basal, 24 h, 100 nL, profiling panel (AID 1138); settings: higher = more signal;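 further: A549 lung adenocarcinoma cells under basal conditions with no added stimulus; test concentration not given here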
[18] = test system: Lefty1; experiment: Lefty1 protein binding to printed compounds – biochemical, small-molecule microarray, 635/667 nm fluorescence, primary screen (AID 1139); settings: fluorescence 635/667, higher = more signal
[19] = test system: wheat germ agglutinin (Triticum aestivum), Alexa647-labelled; experiment: Alexa647-WGA lectin binding to printed small molecules – biochemical, small-molecule microarray, 635/667 nm fluorescence, artefact control for SMM control-protein annotation, profiling panel (AID 1140); settings: WGA-A647 binding, 635 nm fluorescence, higher = more signal;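 further: score merges 667 nm feature emission with signal to noise over triplicate slides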
[20] = molecular target: Luciferin 4-monooxygenase (Photinus pyralis) (UniProt P08659); experiment: inhibition of purified Photinus pyralis luciferase – biochemical, luminescence, purified enzyme, 2006 set, primary screen (AID 1141); settings: purified firefly luciferase, SteadyGlo luminescence, 30 min; higher = more signal, called active from +8 up or from −8 down;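 further: cell-free assay with purified firefly luciferase at 100 ng per well in PBS; test concentration not given here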
Chain of Luciferin 4-monooxygenase (Photinus pyralis) (P08659 whole entry, looked up): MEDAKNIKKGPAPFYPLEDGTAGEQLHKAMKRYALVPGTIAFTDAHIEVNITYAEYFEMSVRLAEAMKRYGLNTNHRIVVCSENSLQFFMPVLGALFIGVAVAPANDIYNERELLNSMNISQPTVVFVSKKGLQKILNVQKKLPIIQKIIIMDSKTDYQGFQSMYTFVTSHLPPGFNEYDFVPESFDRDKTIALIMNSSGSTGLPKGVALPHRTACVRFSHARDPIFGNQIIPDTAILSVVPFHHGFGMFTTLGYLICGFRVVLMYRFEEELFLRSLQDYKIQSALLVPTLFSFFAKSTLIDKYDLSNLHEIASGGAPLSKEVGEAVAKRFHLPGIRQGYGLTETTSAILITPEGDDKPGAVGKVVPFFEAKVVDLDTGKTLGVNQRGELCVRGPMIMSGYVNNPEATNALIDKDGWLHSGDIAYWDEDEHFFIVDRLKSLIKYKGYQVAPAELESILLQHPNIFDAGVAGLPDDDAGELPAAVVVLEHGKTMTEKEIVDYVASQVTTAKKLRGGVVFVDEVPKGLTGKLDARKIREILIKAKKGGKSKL

Chain of Albumin (Bos taurus) (P02769 whole entry, looked up): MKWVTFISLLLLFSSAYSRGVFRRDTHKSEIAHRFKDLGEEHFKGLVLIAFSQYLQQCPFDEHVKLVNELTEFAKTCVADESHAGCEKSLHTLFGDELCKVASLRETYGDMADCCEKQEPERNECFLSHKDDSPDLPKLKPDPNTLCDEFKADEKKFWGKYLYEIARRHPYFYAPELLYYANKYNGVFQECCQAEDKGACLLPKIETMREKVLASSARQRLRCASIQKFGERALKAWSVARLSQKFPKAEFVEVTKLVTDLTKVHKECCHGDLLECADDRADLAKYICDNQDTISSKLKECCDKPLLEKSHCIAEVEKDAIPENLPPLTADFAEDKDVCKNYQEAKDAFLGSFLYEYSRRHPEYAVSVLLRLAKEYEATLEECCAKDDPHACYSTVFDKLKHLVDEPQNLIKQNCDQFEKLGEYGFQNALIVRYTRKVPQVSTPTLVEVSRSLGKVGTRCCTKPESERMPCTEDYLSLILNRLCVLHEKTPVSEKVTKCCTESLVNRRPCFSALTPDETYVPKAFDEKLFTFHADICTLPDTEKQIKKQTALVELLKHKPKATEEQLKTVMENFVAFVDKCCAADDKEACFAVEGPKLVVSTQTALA
Chain of Fibroblast growth factor 2 (Homo sapiens) (P09038 whole entry, looked up): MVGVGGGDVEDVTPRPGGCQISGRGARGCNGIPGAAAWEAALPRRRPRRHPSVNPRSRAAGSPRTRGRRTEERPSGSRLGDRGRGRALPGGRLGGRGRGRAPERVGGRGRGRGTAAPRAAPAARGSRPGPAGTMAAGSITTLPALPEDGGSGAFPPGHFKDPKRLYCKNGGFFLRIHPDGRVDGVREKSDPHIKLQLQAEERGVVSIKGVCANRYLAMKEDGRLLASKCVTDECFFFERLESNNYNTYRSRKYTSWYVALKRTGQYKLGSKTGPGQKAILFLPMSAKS
Chain of Concanavalin-A (Canavalia ensiformis) (P02866 whole entry, looked up): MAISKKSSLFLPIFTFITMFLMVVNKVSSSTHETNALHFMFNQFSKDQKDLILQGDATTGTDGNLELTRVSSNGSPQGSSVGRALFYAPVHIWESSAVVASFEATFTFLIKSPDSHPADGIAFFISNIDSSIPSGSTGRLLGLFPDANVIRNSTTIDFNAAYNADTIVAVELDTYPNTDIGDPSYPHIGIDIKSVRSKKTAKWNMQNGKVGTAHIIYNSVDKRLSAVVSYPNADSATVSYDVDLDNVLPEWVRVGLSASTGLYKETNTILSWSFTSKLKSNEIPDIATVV
Chain of Follistatin (Homo sapiens) (P19883 whole entry, looked up): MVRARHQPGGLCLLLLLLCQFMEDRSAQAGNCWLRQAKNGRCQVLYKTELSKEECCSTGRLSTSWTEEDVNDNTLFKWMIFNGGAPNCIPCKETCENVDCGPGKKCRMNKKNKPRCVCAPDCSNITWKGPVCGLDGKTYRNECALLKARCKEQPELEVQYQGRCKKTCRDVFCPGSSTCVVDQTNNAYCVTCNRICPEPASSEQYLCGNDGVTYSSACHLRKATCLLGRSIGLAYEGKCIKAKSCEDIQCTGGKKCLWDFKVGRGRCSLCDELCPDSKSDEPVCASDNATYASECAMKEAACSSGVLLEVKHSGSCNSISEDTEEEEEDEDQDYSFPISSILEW
Chain of Focal adhesion kinase 1 (Homo sapiens) (Q05397 whole entry, looked up): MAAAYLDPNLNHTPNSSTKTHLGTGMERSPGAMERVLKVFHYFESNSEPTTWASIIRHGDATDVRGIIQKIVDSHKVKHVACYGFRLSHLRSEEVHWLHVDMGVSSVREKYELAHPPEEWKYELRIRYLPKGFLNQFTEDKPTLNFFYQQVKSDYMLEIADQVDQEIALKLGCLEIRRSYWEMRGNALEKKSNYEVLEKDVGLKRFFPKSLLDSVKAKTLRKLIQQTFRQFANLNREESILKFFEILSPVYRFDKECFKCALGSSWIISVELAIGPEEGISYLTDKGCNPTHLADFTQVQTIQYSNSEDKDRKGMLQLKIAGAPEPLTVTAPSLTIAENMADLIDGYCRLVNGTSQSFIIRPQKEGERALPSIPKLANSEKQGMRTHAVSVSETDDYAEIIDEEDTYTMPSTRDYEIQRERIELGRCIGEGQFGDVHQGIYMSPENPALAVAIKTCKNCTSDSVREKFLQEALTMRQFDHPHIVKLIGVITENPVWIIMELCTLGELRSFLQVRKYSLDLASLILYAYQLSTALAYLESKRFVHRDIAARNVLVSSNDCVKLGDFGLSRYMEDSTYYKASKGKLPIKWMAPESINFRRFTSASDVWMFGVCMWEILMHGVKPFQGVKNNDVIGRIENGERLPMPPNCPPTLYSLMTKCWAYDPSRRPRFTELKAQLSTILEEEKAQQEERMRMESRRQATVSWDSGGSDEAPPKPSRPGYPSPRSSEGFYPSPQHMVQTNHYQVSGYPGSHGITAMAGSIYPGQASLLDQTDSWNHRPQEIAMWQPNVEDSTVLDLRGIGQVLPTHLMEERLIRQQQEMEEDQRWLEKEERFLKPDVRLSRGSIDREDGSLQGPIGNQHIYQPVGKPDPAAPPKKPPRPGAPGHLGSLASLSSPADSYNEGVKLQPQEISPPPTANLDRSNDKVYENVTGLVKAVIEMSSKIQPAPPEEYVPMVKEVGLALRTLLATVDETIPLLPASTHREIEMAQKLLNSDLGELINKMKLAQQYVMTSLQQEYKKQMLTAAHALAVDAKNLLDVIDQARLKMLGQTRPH

| Compound | composite z-score [1] | composite Z-score [2] | composite z-score [3] | composite z-score [4] | composite z-score [5] | composite z-score [6] | composite z-score [7] | composite z-score [8] | composite z-score [9] | composite z-score [10] | composite z-score [11] | composite z-score [12] | composite z-score [13] | composite z-score [14] | composite z-score [15] | composite z-score [16] | z-score [17] | composite z-score [18] | composite z-score [19] | z-score [20] |
| --- | --- | --- | --- | --- | --- | --- | --- | --- | --- | --- | --- | --- | --- | --- | --- | --- | --- | --- | --- | --- |
| CN(C)CCCN1C(=O)[C@@]2(c3ccc([N+](=O)[O-])cc3)CC(=O)N(C3CCCCC3)[C@@H]2c2ccc(CO)cc21 | -0.4 | 0.0831 (inactive) | -0.0665 | -0.0455 | -0.622 | -0.317 | -0.233 | -0.395 | -0.137 | 0.209 | 0.0598 | -1.05 | -0.042 | -0.916 | 0.0687 | 0.836 | -0.493 | -0.262 | 0.12 | 1.2 (inactive) |
| O=C1OCC=C[C@H]2OC34C=CCN(c5ccc6ccccc6c5)C(=O)[C@H]3N(CCO)C(=O)[C@@H]4[C@@H]12 (stereo not given in full) | -0.855 | 0.138 (inactive) | -0.172 | -0.115 | 0.804 | 0.174 | -0.532 | -0.873 | -2.08 | -0.681 | 0.0061 | -0.785 | -0.415 | -1.22 | -1.05 | -2.06 | 1.51 | -0.455 | -1.18 | -0.646 (inactive) |
| CCOC(=O)N1C(c2ccc(OCCCO)cc2)=NC(C(=O)OC)N1C(=O)OCC (stereo not given) | 0.878 | -0.363 (inactive) | 0.183 | -0.0326 | 0.733 | 1.73 | 0.626 | 1.18 | -0.105 | 1.09 | 0.369 | 1.2 | 0.454 | 0.864 | 1.31 | 0.955 | -0.541 | 1.07 | 0.669 | -1.45 (inactive) |
| COC(=O)[C@@]1(Cc2ccc(F)cc2)[C@H]2c3cc(C(=O)N(C)C)n(Cc4ccccn4)c3C[C@H]2CN1C(=O)c1ccccc1 | 0.979 | -0.91 (inactive) | 1.15 | -0.168 | 0.908 | 2.46 | 1.08 | 1.19 | -0.552 | 0.481 | 1.12 | 1.26 | 1.08 | 0.685 | 0.251 | -0.281 | 1.04 | -0.12 | 0.647 | 3 (inactive) |
| C#C[C@H](O[Si](C#CCCCCCC)(C(C)C)C(C)C)c1ccccc1 | -0.22 | 0.364 (inactive) | -0.22 | -0.155 | 0.342 | 0.43 | -0.281 | 0.524 | -0.0786 | -0.0042 | 0.272 | 0.203 | -0.308 | -0.152 | 0.481 | -0.471 | -0.562 | 0.605 | -0.174 | 1.25 (inactive) |
| Cc1ccccc1/C=C/C=O | -0.699 | -0.0934 (inactive) | -0.19 | -0.171 | -0.293 | -0.256 | -0.298 | -1.35 | -0.56 | -0.485 | -0.0248 | -1.29 | -0.3 | -2.75 | -0.0561 | -0.134 | 0.795 | -0.234 | -0.604 | 0.702 (inactive) |
| O=C1c2ccccc2[C@](Cc2ccccc2I)(C(=O)O)[C@H](c2ccc(CO)cc2)N1Cc1ccccc1C(F)(F)F | 0.449 | -0.249 (inactive) | -0.0647 | -0.106 | 0.583 | 1.91 | 1.77 | 0.431 | -0.697 | 0.918 | 1.3 | 1.09 | 0.425 | 0.9 | 0.72 | -0.238 | -0.635 | -0.374 | 1.12 | 0.63 (inactive) |
| C=C(/C(=C/C[C@@H](OC(=O)c1ccncc1)c1ccc(CO)o1)c1cc(C(=O)OC)ccc1OC)C(C)C | 0.83 | 0.459 (inactive) | 0.0311 | -0.109 | 0.588 | 1.13 | 0.812 | 1.3 | 0.737 | 1.08 | 1.02 | 1.23 | 0.317 | 0.415 | 1.09 | 1.3 | 0.375 | 1.24 | 0.553 | -4.24 (inactive) |
| O=C1C[C@@](C(=O)O)(c2ccc([N+](=O)[O-])cc2)[C@@H](c2ccc(CO)cc2I)N1C1CCCCC1 | 0.909 | 0.477 (inactive) | 0.18 | -0.0397 | 0.673 | 1.95 | -0.405 | 0.765 | -0.422 | 1.15 | 0.806 | 0.796 | 0.113 | 0.873 | 0.539 | 0.293 | -0.706 | 0.471 | 0.832 | -0.411 (inactive) |
| O=C1OCC=C[C@H]2OC34C=CCN(CCN5CCOCC5)C(=O)[C@H]3N(CCCCCCO)C(=O)[C@@H]4[C@@H]12 (stereo not given in full) | 0.509 | -1.05 (inactive) | 0.0208 | -0.104 | 0.688 | 3.1 | 0.55 | 0.274 | 0.158 | 0.0683 | 3.21 | -0.206 | -0.0142 | -0.469 | 0.277 | -0.131 | 0.582 | 0.659 | -0.0261 | -0.689 (inactive) |
| O=C1C[C@@](C(=O)O)(c2ccc([N+](=O)[O-])cc2)[C@@H](c2ccc(CO)cc2I)N1CC12CC3CC(CC(C3)C1)C2 | 0.776 | 0.235 (inactive) | -0.132 | 0.0808 | 0.64 | 1.63 | 0.945 | 0.993 | -1.42 | 1.09 | 0.829 | 1.11 | 0.365 | 0.607 | 0.348 | -0.35 | -1.1 | 0.665 | 1.03 | -0.869 (inactive) |
| [N-]=[N+]=Nc1ccccc1[C@H]1OC(c2ccc(OCCCO)cc2)=N[C@@]1(CCS(=O)(=O)c1ccccc1)C(=O)N1CCOCC1 | 1.08 | 1.23 (inactive) | 0.586 | 0.358 | 0.522 | 2.65 | 0.603 | 1.3 | -0.409 | 1.22 | 2.83 | 1.26 | 1.32 | 1 | 1.3 | 1.73 | -0.218 | 0.225 | 1.47 | -15 (active) |
| O=C1OCCC=C[C@H]2OC34C=CCN(c5ccc6ccccc6c5)C(=O)[C@H]3N(CCCCCCO)C(=O)[C@@H]4C12 (stereo not given in full) | -0.768 | 0.938 (inactive) | -0.161 | -0.14 | 0.82 | 0.386 | -0.674 | 0.264 | -0.853 | -1.01 | -0.365 | -0.992 | -0.0504 | -0.771 | -0.761 | -0.97 | 1.48 | -0.61 | -0.451 | -1.2 (inactive) |
| C=CCC(OC(C)=O)[C@@H]1[C@@H](N(Cc2cc3ccccc3o2)C(=O)c2cccc3ccccc23)c2cc(OCCCO)ccc2N1C(=O)Cc1ccc(OC)cc1 (stereo not given in full) | -0.131 | 0.495 (inactive) | 0.0602 | -0.0937 | 0.327 | 0.497 | -0.0685 | -0.0427 | 0.364 | -0.162 | 0.305 | -0.328 | -0.109 | 0.412 | 1.02 | 0.78 | -0.529 | 0.339 | 0.637 | 0.48 (inactive) |
| C=CCC(OC(C)=O)[C@@H]1[C@@H](N(Cc2cc3ccccc3o2)C(=O)c2ccc(-c3ccccc3)cc2)c2cc(OCCCO)ccc2N1C(=O)Cc1ccc2ccccc2c1 (stereo not given in full) | -0.0043 | -0.12 (inactive) | -0.0716 | -0.166 | -0.127 | 0.466 | 0.255 | -0.156 | 0.213 | -0.136 | 0.708 | -0.321 | -0.0252 | 0.186 | 0.386 | -0.0741 | 1.33 | -0.0934 | 0.34 | -0.729 (inactive) |
| COc1ccc([Si](C)(C)[C@H]2[C@H](CCO)O[C@@]3(C(=O)N(Cc4cccc(N5C(=O)c6cccc7cccc5c67)c4)c4ccccc43)[C@@H]2C)cc1 | 0.577 | 0.326 (inactive) | -0.122 | -0.148 | 0.23 | 0.856 | 1.42 | 1.13 | -0.27 | 0.863 | 0.86 | 0.586 | 1.02 | 0.53 | -0.16 | -0.23 | 0.325 | -0.0439 | 0.563 | 0.669 (inactive) |
